In a collection of fitness landscapes (doi:10.1016/j.celrep.2020.107928):
Whole data set: some 81,000 sequences, median “one-hybrid fitness for binding NBS DNA” near -0.1, cut for the highest 2% near 0.36. For the sample, the highest values were picked, then their nearest neighbours and some sequences at random.

B1: Caulobacter ParB omega fusion; a variant is named by its letters at X, in order, B8GW30 (parent)
chain: MESVVVGEPGMSEGRRGLGRGLSALLGEVDAAPAQAPGEQLGGSREAPIEILQRNPDQPRRTFREEDLEDLSNSIREKGVLQPILVRPSPDTAGEYQIVAGERAWRAAQRAGLKTVPIMVRELDDLAVLEIGIIENVQRADLNVLEEALSYKVLMEKFERTQENIAQTIGKSXSHVANXMRLLXLPDEVQSYLVSGELTAXHARAIAAAADPVALAKQIIEGGLSVRETEALARKAPNLSAGKSKGGRPPRVKDTDTQALESDLSSVLGLDVSIDHRGSTGTLTITYATLEQLDDLCNRLTRGI

Variants of: B1
Experiment: one-hybrid fitness for binding NBS DNA (the Noc-binding site; scaled: cognate 1, non-cognate 0); higher = stronger binding
Settings: with NBS DNA site
How it was run: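 On M9-minus-histidine containing 0.1 mM IPTG and 5 mM 3-AT, E. coli USO cells with a HIS3 reporter, site 19 bp from the promoter, grew 48 hours at 37°C to select Caulobacter ParB libraries randomised at four specificity codons. Plasmids from before and after were Illumina-sequenced, with three replicate libraries pooled and variants under 10 reads left out. Fitness is the log change in variant-to-wild-type read ratio, rescaled against cognate and non-cognate.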

Row | Variant | one-hybrid fitness for binding NBS DNA
1 | PTMM | ≤ 0.2
2 | REHM | ≤ 0.2
3 | TEDC | ≤ 0.2
4 | MFLM | ≤ 0.2
5 | WPQL | ≤ 0.2
6 | QDTP | ≤ 0.2
7 | SAMV | ≤ 0.2
8 | RPKA | ≤ 0.2
9 | RFKA | ≤ 0.2
10 | RKKA | 0.514
11 | RIKA | 0.327
12 | RCKA | 0.423
13 | RTVA | ≤ 0.2
14 | RKVA | ≤ 0.2
15 | RRKA | 0.712
16 | RTPA | ≤ 0.2
17 | RTKA | 0.479
18 | RSKA | 0.343
19 | RKWA | 0.249
20 | VDGR | ≤ 0.2
21 | KWPI | ≤ 0.2
22 | RNIK | ≤ 0.2
23 | VKTS | ≤ 0.2
24 | LYFR | ≤ 0.2
25 | CLSP | ≤ 0.2
26 | QWKS | ≤ 0.2

Row | Variant | one-hybrid fitness for binding NBS DNA
27 | SAIE | ≤ 0.2
28 | RSVA | ≤ 0.2
29 | RCVA | ≤ 0.2
30 | RRVA | 0.571
31 | SFPF | ≤ 0.2
32 | CLCS | ≤ 0.2
33 | HDRG | ≤ 0.2
34 | PCMM | ≤ 0.2
35 | QSNS | 0.421
36 | QSNH | 0.273
37 | QHDS | ≤ 0.2
38 | QADS | ≤ 0.2
39 | QHNS | 0.419
40 | QMNP | ≤ 0.2
41 | QANP | ≤ 0.2
42 | QMNS | 0.458
43 | QMDS | ≤ 0.2
44 | QSDS | ≤ 0.2
45 | QHNN | ≤ 0.2
46 | QANS | 0.392
47 | KNIF | ≤ 0.2
48 | WQYS | ≤ 0.2
49 | YNRS | ≤ 0.2
50 | VAGY | ≤ 0.2
51 | ITFA | ≤ 0.2
52 | TSRF | ≤ 0.2

Row | Variant | one-hybrid fitness for binding NBS DNA
53 | KQID | ≤ 0.2
54 | QCNS | 0.534
55 | QLNS | 0.385
56 | QPNS | ≤ 0.2
57 | QLDS | ≤ 0.2
58 | QINS | 0.329
59 | QLNP | ≤ 0.2
60 | CAVL | ≤ 0.2
61 | QSVQ | 0.291
62 | QSKQ | 0.351
63 | QRKQ | 0.492
64 | QPKQ | ≤ 0.2
65 | QRVQ | 0.511
66 | QRPQ | ≤ 0.2
67 | QPVQ | 0.598
68 | QWKF | ≤ 0.2
69 | LTYT | ≤ 0.2
70 | THMS | ≤ 0.2
71 | QFPN | ≤ 0.2
72 | GTPY | ≤ 0.2
73 | EAGR | ≤ 0.2
74 | MHRT | ≤ 0.2
75 | RVTD | ≤ 0.2
76 | RVTS | 0.392
77 | RVTN | ≤ 0.2
78 | RVTR | 0.429

Row | Variant | one-hybrid fitness for binding NBS DNA
79 | RVTP | ≤ 0.2
80 | RVTT | 0.449
81 | RVTM | ≤ 0.2
82 | RVTY | ≤ 0.2
83 | RVTH | ≤ 0.2
84 | LTHY | ≤ 0.2
85 | RNVL | ≤ 0.2
86 | GFEG | ≤ 0.2
87 | DLLN | ≤ 0.2
88 | QAHD | ≤ 0.2
89 | MARN | ≤ 0.2
90 | QAGR | 0.525
91 | QAIR | 0.308
92 | QAGD | ≤ 0.2
93 | MARR | 0.414
94 | QAHR | 0.541
95 | QAYR | 0.464
96 | QAGH | ≤ 0.2
97 | QAHQ | ≤ 0.2
98 | MAYR | ≤ 0.2
99 | QAPR | 0.275
100 | PHID | ≤ 0.2
101 | SLRF | ≤ 0.2
102 | CMGR | ≤ 0.2
103 | NAWR | ≤ 0.2
104 | STPW | ≤ 0.2

Row | Variant | one-hybrid fitness for binding NBS DNA
105 | CRAL | ≤ 0.2
106 | FGKT | ≤ 0.2
107 | GADW | ≤ 0.2
108 | KKET | ≤ 0.2
109 | MDLY | ≤ 0.2
110 | QARD | 0.23
111 | QARP | 0.24
112 | QARR | 0.973
113 | AKDS | ≤ 0.2
114 | LERS | ≤ 0.2
115 | RSVQ | ≤ 0.2
116 | RPVQ | 0.397
117 | RCKQ | 0.254
118 | RSKQ | ≤ 0.2
119 | RKVQ | ≤ 0.2
120 | RRKQ | 0.436
121 | RRYQ | 0.207
122 | RCVQ | 0.215
123 | RRRQ | 0.401
124 | RRDQ | 0.241
125 | RFVQ | ≤ 0.2
126 | RRVQ | 0.428
127 | GWHC | ≤ 0.2
128 | VAYS | ≤ 0.2
129 | MTCD | ≤ 0.2
130 | DSMI | ≤ 0.2

Row | Variant | one-hybrid fitness for binding NBS DNA
131 | KMGG | ≤ 0.2
132 | CFTM | ≤ 0.2
133 | YTCL | ≤ 0.2
134 | NNIR | ≤ 0.2
135 | LTMG | ≤ 0.2
136 | YGMS | ≤ 0.2
137 | RDGN | ≤ 0.2
138 | AVNT | ≤ 0.2
139 | WVRG | ≤ 0.2
140 | LRPM | ≤ 0.2
141 | KTIT | ≤ 0.2
142 | DVIS | ≤ 0.2
143 | LRVF | ≤ 0.2
144 | QTVF | ≤ 0.2
145 | QRKF | 0.405
146 | QRVF | ≤ 0.2
147 | QTLF | ≤ 0.2
148 | QSKF | 0.29
149 | QTKF | 0.43
150 | QCKF | 0.387
151 | QPKF | ≤ 0.2
152 | QRPF | ≤ 0.2
153 | ASVE | ≤ 0.2
154 | QMSV | ≤ 0.2
